Common to all, as to assay: DAPPL (digital affinity profiling via proximity ligation, sequencing); 10 mM Tris-HCl pH 7.5, 50 mM NaCl, 1 mM DTT, 4% glycerol, room temperature, 30 min; GST-TFs on glutathione beads, 16-mer random dsDNA library, 0.1% formaldehyde crosslink after washing; high values mean tight binding
Experiment [1] addresses T1, FLI1 (Homo sapiens, UniProt Q01543 1-452).
T1 sequence: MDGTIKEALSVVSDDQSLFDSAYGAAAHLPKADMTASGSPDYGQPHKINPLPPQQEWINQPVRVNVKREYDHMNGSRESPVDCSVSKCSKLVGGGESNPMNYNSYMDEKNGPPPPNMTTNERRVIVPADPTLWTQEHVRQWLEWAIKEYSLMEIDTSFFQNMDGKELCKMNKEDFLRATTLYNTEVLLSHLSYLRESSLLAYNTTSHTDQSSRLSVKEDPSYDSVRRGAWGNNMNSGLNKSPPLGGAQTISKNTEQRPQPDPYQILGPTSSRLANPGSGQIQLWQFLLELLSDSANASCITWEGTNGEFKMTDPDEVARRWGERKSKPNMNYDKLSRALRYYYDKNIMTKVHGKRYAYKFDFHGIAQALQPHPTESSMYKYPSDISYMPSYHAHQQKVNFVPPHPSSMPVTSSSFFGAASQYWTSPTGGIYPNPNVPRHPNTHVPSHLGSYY
To be noted: protein: recombinant; tags: N-terminal GST; dsDNA, one strand shown. The gist of the method: (§1)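 Pools were built from human transcription factors expressed in yeast as GST fusions, captured on glutathione beads and DNA-barcoded, along with a tag-only sample. Incubation with 200 nmole of a 16-mer random double-stranded DNA library lasted 30 min at room temperature in Tris/NaCl/DTT/glycerol buffer, and was followed by washing, 0.1% formaldehyde crosslinking, proximity ligation, PCR amplification and Illumina NextSeq500 sequencing. Binding signal is the quotient of each hexamer's read frequency for a factor and its frequency for the tag-only sample.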

The target of experiment [2] is T2, ELK1 (Homo sapiens, UniProt P19419 1-428).
T2 sequence: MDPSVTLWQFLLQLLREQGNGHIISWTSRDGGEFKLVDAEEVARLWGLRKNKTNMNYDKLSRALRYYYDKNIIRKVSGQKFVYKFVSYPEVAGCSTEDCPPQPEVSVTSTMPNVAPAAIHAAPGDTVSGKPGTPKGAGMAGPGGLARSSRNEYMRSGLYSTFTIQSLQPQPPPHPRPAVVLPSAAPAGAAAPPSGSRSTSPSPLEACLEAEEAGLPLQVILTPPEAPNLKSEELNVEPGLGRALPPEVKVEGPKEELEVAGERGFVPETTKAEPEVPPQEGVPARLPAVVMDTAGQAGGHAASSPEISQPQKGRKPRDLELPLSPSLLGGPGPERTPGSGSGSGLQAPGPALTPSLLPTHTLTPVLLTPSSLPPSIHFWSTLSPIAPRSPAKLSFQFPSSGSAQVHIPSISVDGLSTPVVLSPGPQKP
Conditions: protein: recombinant; tags: N-terminal GST; dsDNA, one strand shown. The essentials: as §1

The target of experiment [3] is T3, GABPA (Homo sapiens, UniProt Q06546 1-454).
T3 sequence: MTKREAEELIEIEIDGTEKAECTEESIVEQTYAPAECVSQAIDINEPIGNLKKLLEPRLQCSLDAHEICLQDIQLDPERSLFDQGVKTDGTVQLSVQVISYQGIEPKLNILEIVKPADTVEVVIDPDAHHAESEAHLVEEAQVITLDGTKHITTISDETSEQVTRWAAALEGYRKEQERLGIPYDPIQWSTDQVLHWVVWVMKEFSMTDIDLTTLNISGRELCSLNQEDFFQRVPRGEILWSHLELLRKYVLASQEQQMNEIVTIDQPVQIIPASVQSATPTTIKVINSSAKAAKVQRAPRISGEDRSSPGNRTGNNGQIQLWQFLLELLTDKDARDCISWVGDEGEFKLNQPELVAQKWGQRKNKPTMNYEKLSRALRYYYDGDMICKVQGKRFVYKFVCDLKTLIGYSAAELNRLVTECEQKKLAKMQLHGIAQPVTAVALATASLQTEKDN
To be noted: protein: recombinant; tags: N-terminal GST; dsDNA, one strand shown. The gist of the method:
as §1

Experiment [4] deals with T4, ERG (Homo sapiens, UniProt P11308 1-479).
T4 sequence: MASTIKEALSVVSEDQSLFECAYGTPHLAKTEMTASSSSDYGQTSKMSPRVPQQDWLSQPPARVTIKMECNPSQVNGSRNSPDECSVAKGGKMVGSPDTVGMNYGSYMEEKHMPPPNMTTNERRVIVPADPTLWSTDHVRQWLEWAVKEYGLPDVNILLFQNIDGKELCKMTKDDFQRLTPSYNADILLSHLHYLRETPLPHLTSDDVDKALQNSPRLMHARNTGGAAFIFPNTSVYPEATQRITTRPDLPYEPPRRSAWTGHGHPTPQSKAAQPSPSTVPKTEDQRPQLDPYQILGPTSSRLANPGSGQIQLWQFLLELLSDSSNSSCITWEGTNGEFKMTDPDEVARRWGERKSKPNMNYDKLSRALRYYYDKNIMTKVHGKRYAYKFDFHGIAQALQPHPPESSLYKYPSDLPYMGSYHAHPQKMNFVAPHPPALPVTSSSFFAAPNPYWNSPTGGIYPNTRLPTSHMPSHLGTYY
To be noted: protein: recombinant; tags: N-terminal GST; dsDNA, one strand shown. The essentials: as §1

The target of experiment [5] is ELF1 (Homo sapiens, UniProt P32519 1-619). Conditions: protein: recombinant; tags: N-terminal GST; dsDNA, one strand shown. The gist of the method:
as §1

Experiment [6] addresses T5, EHF (Homo sapiens, UniProt Q9NZC4 1-300).
T5 sequence: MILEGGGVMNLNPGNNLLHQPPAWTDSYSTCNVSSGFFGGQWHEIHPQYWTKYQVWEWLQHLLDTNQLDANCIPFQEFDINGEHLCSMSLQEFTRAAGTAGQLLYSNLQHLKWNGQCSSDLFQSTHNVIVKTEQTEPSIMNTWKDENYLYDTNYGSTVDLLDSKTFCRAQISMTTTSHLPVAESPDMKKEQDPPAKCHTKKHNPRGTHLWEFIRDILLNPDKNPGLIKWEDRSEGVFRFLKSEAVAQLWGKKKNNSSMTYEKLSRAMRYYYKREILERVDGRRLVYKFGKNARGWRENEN
To be noted: protein: recombinant; tags: N-terminal GST; dsDNA, one strand shown. The gist of the method:
as §1

The target of experiment [7] is SPI1 (Homo sapiens, UniProt P17947 1-270). Conditions: protein: recombinant; tags: N-terminal GST; dsDNA, one strand shown. The essentials: as §1
For experiment [8], the target named is SPIB (Homo sapiens, UniProt Q01892 1-262). To be noted: protein: recombinant; tags: N-terminal GST; dsDNA, one strand shown. The essentials:
as §1

Experiment [9] deals with T6, ELK3 (Homo sapiens, UniProt P41970 1-407).
T6 sequence: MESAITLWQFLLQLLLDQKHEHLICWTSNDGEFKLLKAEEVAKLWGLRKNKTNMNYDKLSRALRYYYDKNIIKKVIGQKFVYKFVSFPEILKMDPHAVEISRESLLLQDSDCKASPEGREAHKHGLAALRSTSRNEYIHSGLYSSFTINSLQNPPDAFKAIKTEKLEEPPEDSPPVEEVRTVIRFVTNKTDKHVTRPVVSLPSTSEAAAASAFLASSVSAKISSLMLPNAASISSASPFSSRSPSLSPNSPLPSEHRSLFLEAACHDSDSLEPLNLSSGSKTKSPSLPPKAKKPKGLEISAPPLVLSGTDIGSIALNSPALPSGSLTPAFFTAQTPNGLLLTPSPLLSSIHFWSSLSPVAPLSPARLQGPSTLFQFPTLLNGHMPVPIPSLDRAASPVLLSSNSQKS
Conditions: protein: recombinant; tags: N-terminal GST; dsDNA, one strand shown. The gist of the method: as §1

Experiment [10] concerns the target T7, FEV (Homo sapiens, UniProt Q99581 1-238).
T7 sequence: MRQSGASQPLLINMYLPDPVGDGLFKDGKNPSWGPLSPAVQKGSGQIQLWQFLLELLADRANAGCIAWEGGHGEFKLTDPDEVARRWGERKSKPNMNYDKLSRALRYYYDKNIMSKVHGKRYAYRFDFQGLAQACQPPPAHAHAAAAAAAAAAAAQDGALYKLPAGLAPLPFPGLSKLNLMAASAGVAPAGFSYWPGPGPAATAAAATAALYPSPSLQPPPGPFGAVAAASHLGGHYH
Conditions: protein: recombinant; tags: N-terminal GST; dsDNA, one strand shown. The gist of the method: as §1

For experiment [11], the target named is ETV5 (Homo sapiens, UniProt P41161 1-510). Conditions: protein: recombinant; tags: N-terminal GST; dsDNA, one strand shown. The essentials:
as §1

The target in experiment [12] is HSF1 (Homo sapiens, UniProt Q00613 1-529). To be noted: protein: recombinant; tags: N-terminal GST; chain copies: 3; dsDNA, one strand shown. The gist of the method: as §1
The target in experiment [13] is T8, SPIC (Homo sapiens, UniProt Q8N5J4 1-248).
T8 sequence: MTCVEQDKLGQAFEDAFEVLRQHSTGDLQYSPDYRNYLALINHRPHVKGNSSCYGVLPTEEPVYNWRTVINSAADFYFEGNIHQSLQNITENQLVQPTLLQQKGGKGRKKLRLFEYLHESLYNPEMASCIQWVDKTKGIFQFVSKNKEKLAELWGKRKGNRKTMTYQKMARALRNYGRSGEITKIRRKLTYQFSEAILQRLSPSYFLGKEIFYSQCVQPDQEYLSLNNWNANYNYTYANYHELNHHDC
To be noted: protein: recombinant; tags: N-terminal GST; dsDNA, one strand shown. The essentials:
as §1

Experiment [14] concerns the target ELF4 (Homo sapiens, UniProt Q99607 1-663). To be noted: protein: recombinant; tags: N-terminal GST; dsDNA, one strand shown. The essentials: as §1
Experiment [15] deals with T9, ELK4 (Homo sapiens, UniProt P28324-2 1-405).
T9 sequence: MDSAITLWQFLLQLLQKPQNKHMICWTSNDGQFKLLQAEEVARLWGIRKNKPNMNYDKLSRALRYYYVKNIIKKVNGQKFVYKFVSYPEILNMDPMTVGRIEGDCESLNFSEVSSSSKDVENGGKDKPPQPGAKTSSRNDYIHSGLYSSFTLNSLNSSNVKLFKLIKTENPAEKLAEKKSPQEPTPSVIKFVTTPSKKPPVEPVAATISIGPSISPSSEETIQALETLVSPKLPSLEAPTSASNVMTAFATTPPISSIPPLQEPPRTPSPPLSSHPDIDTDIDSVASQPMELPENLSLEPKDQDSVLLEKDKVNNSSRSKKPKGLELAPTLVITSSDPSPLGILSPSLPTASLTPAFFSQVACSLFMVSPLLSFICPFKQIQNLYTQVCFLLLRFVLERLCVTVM
Conditions: protein: recombinant; tags: N-terminal GST; dsDNA, one strand shown. The essentials: as §1

Experiment [16] addresses T10, ETV2 (Homo sapiens, UniProt O00321 1-342).
T10 sequence: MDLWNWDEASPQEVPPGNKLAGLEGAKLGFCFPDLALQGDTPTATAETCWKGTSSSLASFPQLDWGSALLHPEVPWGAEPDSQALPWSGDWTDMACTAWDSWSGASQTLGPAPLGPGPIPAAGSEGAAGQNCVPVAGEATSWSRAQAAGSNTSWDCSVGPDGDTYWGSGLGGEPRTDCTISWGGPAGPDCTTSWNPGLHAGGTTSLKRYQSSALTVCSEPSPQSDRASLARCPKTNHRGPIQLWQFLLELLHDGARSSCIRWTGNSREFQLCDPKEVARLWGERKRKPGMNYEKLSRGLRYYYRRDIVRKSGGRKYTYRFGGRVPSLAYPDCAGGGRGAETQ
Conditions: protein: recombinant; tags: N-terminal GST; dsDNA, one strand shown. The essentials:
as §1

Experiment [17] addresses T11, ELF3 (Homo sapiens, UniProt P78545 1-371).
T11 sequence: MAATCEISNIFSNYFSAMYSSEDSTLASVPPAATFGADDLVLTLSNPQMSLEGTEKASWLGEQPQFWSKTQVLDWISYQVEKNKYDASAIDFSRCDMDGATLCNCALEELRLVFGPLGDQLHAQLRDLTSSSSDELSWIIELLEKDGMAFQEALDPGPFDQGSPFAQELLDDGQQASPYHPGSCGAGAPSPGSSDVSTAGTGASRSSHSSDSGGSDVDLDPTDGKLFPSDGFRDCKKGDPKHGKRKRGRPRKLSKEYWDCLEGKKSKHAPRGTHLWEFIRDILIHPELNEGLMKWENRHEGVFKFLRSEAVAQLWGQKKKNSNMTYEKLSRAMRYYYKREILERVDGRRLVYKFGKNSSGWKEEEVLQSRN
To be noted: protein: recombinant; tags: N-terminal GST; dsDNA, one strand shown. The essentials:
as §1

For experiment [18], the target named is CRX (Homo sapiens, UniProt O43186 1-299). To be noted: protein: recombinant; tags: N-terminal GST; dsDNA, one strand shown. The gist of the method:
as §1

Experiment [19] addresses ETV1 (Homo sapiens, UniProt P50549 1-477). Conditions: protein: recombinant; tags: N-terminal GST; dsDNA, one strand shown. The essentials: as §1

SPIB, sequence (Q01892 whole entry): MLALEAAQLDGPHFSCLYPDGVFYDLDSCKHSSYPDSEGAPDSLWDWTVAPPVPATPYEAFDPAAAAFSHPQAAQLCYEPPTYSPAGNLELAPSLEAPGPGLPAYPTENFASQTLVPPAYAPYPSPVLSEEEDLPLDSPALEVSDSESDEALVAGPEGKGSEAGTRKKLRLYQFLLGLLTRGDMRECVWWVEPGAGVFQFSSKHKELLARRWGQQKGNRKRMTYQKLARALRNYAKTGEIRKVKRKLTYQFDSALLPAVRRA
ETV5, sequence (P41161 whole entry): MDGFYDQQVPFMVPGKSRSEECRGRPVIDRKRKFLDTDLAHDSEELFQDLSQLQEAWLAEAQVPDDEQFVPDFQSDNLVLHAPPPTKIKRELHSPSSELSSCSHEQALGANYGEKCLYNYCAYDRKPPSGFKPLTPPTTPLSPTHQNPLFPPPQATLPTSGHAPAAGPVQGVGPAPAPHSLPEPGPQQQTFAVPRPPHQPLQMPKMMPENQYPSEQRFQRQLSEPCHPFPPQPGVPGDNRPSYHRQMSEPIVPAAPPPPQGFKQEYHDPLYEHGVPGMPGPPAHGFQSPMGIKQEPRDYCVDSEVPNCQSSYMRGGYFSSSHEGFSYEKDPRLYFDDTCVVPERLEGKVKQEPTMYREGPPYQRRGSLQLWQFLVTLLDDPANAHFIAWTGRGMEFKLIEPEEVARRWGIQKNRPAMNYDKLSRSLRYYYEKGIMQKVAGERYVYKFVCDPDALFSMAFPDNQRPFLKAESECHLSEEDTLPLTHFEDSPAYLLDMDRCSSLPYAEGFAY
ELF4, sequence (Q99607 whole entry): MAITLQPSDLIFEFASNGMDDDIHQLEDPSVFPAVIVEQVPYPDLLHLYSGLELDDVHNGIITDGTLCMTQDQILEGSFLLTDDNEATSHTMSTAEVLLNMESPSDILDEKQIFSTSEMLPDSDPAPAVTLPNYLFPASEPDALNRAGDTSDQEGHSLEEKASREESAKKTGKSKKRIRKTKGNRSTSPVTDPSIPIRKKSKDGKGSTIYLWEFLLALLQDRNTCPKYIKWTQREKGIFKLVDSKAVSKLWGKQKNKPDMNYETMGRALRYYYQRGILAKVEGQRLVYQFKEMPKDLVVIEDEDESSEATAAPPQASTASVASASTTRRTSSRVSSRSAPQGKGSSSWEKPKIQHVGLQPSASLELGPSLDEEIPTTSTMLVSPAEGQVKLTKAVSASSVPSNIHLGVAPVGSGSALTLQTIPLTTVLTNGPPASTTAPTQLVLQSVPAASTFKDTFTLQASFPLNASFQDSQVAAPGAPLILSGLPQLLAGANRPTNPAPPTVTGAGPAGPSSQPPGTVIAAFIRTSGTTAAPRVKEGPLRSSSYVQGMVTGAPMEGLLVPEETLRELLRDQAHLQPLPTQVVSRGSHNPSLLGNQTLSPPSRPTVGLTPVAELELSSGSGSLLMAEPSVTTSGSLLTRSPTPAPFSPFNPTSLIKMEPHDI
CRX, sequence (O43186 whole entry): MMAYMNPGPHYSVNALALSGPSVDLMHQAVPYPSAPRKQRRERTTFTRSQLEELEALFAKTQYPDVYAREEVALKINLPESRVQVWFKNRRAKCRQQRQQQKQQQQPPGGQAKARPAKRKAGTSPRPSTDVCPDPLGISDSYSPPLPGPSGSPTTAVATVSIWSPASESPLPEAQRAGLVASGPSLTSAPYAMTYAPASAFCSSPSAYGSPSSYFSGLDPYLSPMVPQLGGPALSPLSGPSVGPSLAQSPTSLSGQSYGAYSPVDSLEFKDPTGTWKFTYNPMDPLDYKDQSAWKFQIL
ETV1, sequence (P50549 whole entry): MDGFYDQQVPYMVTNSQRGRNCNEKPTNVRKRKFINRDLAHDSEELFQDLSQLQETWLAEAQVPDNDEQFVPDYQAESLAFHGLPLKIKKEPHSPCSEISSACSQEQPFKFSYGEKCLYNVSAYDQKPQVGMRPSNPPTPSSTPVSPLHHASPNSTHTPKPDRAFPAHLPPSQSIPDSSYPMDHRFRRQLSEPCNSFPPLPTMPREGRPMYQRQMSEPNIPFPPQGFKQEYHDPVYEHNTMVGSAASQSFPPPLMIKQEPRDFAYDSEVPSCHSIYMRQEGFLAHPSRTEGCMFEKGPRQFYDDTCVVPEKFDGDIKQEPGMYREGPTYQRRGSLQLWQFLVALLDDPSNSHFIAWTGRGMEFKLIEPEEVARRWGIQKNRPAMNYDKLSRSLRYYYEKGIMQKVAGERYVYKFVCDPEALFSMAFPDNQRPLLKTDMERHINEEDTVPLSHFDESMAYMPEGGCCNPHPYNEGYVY
ELF1, sequence (P32519 whole entry): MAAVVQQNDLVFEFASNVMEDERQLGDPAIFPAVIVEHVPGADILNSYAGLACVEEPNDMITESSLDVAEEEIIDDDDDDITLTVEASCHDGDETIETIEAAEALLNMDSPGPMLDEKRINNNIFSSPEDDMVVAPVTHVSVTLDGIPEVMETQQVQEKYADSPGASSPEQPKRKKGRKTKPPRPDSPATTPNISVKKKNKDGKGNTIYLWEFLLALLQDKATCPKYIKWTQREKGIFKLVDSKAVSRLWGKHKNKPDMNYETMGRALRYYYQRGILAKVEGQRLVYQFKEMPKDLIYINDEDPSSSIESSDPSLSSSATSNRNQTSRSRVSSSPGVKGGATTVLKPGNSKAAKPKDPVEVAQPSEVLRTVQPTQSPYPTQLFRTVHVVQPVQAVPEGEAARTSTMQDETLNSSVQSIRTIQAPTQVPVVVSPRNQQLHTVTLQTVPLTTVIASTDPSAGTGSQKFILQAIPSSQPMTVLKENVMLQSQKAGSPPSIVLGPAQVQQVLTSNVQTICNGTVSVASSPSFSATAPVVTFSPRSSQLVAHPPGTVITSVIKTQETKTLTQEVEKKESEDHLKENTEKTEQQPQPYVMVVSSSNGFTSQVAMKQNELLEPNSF
HSF1, sequence (Q00613 whole entry): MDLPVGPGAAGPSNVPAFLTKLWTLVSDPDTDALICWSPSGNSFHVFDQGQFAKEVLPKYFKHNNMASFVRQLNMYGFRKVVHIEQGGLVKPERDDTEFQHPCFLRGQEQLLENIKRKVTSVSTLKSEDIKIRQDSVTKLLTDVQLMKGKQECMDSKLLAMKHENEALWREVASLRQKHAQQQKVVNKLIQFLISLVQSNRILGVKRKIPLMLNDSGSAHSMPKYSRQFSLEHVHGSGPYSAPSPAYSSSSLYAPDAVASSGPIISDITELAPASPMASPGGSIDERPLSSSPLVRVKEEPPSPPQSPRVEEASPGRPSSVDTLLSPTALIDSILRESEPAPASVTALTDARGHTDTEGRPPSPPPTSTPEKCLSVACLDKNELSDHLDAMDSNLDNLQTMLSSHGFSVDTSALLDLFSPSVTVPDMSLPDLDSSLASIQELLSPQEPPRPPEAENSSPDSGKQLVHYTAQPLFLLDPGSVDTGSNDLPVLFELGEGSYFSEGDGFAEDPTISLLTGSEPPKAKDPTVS

On to GCTGCT, for which the binding signal in experiment [1] is 1.32 fold enrichment (6-mer frequency, TF over GST control); in experiment [2] it was 1.24 fold enrichment (6-mer frequency, TF over GST control); in [3] it was 1.24 fold enrichment (6-mer frequency, TF over GST control); in experiment [4], 1.29 fold enrichment (6-mer frequency, TF over GST control); in experiment [5], 1.41 fold enrichment (6-mer frequency, TF over GST control); in experiment [6] it was 1.34 fold enrichment (6-mer frequency, TF over GST control). The binding signal is 1.19 fold enrichment (6-mer frequency, TF over GST control) in experiment [7]; 1.29 fold enrichment (6-mer frequency, TF over GST control) in experiment [8]; 1.27 fold enrichment (6-mer frequency, TF over GST control) in experiment [9]; 1.27 fold enrichment (6-mer frequency, TF over GST control) in experiment [10]; 1.25 fold enrichment (6-mer frequency, TF over GST control) in experiment [11]; 1.13 fold enrichment (6-mer frequency, TF over GST control) in [12]. Also, the binding signal is 1.5 fold enrichment (6-mer frequency, TF over GST control) in [13]; 1.29 fold enrichment (6-mer frequency, TF over GST control) in experiment [14]; 1.36 fold enrichment (6-mer frequency, TF over GST control) in experiment [15]; 1.25 fold enrichment (6-mer frequency, TF over GST control) in experiment [16]; 1.37 fold enrichment (6-mer frequency, TF over GST control) in [17]; 1.27 fold enrichment (6-mer frequency, TF over GST control) in experiment [18]. The binding signal in experiment [19] was 1.42 fold enrichment (6-mer frequency, TF over GST control).

Source of the values: article PMC7862700, “An all-to-all approach to the identification of sequence-specific readers for epigenetic DNA modifications on cytosine”.
